The nature of experiment [1]: Cell Viability - LYMP2-025 (AID 976).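 Also: plate controls were DMSO only for no effect and tetraoctylammonium bromide control for full effect.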 The procedure, abridged:
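Human lymphoblastoid LYMP2-025 cells (2500/well) were pre-incubated 5 hr at 37 C, then treated with compounds for 24 hr at 37 C in complete medium. Viability was read as intracellular ATP by CellTiter-Glo luminescence; AC50 from Hill fits.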

Experiment [2] is described as follows: Cell Viability - LYMP2-002 (AID 977).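 Also: compound exposure lasted 24 h at 37 °C; plate controls were DMSO only for no effect and 92 µM tetraoctylammonium bromide for full effect.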 The procedure, abridged: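 Human lymphoblastoid LYMP2-002 cells, 2500 per well, exposed to compounds for 24 h at 37 C in complete medium; viability read as intracellular ATP by CellTiter-Glo luminescence, AC50 from Hill fits.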
Experiment [3] in a line: Cell Viability - LYMP2-006 (AID 978). Also: nearly all actives have a fitted effect of over 60% in size. Also: potency is read from the fitted curve at half-maximal effect. Summed up: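 Cells are seeded at 2500 per well and rested 5 hr at 37 C. Compounds are added across a concentration series for 24 hr at 37 C, after which ATP is quantified by luciferase luminescence.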
The nature of experiment [4]: Cell Viability - LYMP2-007 (AID 979).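 Also: cells exposed to compound for 24 h before reading; nearly all actives have a fitted effect of over 60% in size.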 Also: potency is read from the fitted curve at half-maximal effect. Summed up:
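Human lymphoblastoid cells (2500/well) were plated in complete medium, incubated 5 hr at 37 C, then exposed to compounds for 24 hr at 37 C. Intracellular ATP was read by CellTiter-Glo luminescence after 30 min at room temperature; AC50 from Hill fits.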

Experiment [5] can be described thus: Cell Viability - LYMP2-008 (AID 980). Also: nearly all actives have a fitted effect of over 60% in size. Also: potency is read from the fitted curve at half-maximal effect. The procedure, abridged: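 Human lymphoblastoid cells (2500/well) were plated, held 5 hr at 37 C, then exposed to compounds for 24 hr at 37 C in complete medium. Intracellular ATP was read by CellTiter-Glo luminescence; AC50 from Hill-fitted concentration-response.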
Experiment [6] in a line: Cell Viability - LYMP2-010 (AID 981). Also: nearly all actives have a fitted effect of over 55% in size. Also: potency is read from the fitted curve at half-maximal effect. The procedure, abridged:
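Human lymphoblastoid LYMP2-010 cells (2500/well) were preincubated 5 hr at 37 C, then exposed to compounds for 24 hr at 37 C in complete medium. Intracellular ATP was measured by CellTiter-Glo luminescence after 30 min at room temperature; AC50 from Hill-fitted concentration-response.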

The nature of experiment [7]: Cell Viability - LYMP2-012 (AID 982).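 Also: cellular ATP by luciferase luminescence where a drop means cytotoxicity; cells exposed to compound for one day before reading; nearly all actives have a fitted effect of over 55% in size.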 Also: potency is read from the fitted curve at half-maximal effect.
The nature of experiment [8]: Cell Viability - LYMP2-014 (AID 983). Also: nearly all actives have a fitted effect of over 50% in size. Also: potency is read from the fitted curve at half-maximal effect. The procedure, abridged:
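Human lymphoblastoid cells (2500/well) were pre-incubated 5 hr at 37 C, then exposed to compounds in complete medium for 24 hr at 37 C. Intracellular ATP was read by CellTiter-Glo luminescence after 30 min at room temperature; AC50 from Hill fits.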

The nature of experiment [9]: Cell Viability - LYMP2-016 (AID 984). Also: nearly all actives have a fitted effect of over 55% in size. Also: potency is read from the fitted curve at half-maximal effect. Summed up: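 Cells were seeded at 2500 per well and rested 5 hr before a 24 hr compound exposure at 37 C. Viability was then gauged as cellular ATP by luciferase luminescence, with AC50 values fitted to the Hill equation.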
Experiment [10] in a line: Cell Viability - LYMP2-018 (AID 985). Also: nearly all actives have a fitted effect of over 50% in size. Also: potency is read from the fitted curve at half-maximal effect. Summed up:
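Human lymphoblastoid cells (2500/well) were pre-incubated 5 hr at 37 C, then exposed to compounds for 24 hr at 37 C in complete medium. Viability was read as intracellular ATP by CellTiter-Glo luminescence; AC50 values came from Hill-equation fits.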

A short description of experiment [11]: Cell Viability - LYMP2-020 (AID 986). Also: nearly all actives have a fitted effect of over 55% in size. Also: potency is read from the fitted curve at half-maximal effect. Summed up:
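Human lymphoblastoid cells, 2500/well, were pre-incubated 5 hr at 37 C, then exposed to compounds for 24 hr at 37 C in complete medium. Intracellular ATP was read by CellTiter-Glo luminescence, and AC50 was derived by Hill fitting of concentration-response data.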

Experiment [12] can be described thus: Cell Viability - LYMP2-022 (AID 987). Also: nearly all actives have a fitted effect of over 55% in size. Also: potency is read from the fitted curve at half-maximal effect. Summed up: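 Human lymphoblastoid cells, 2500/well, preincubated 5 hr at 37 C, then exposed to compounds over a concentration range for 24 hr at 37 C in complete medium. Viability read as intracellular ATP by CellTiter-Glo luminescence after 30 min at room temperature; AC50 from Hill fits.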
A short description of experiment [13]: Cell Viability - LYMP2-024 (AID 988). Also: nearly all actives have a fitted effect of over 60% in size. Also: potency is read from the fitted curve at half-maximal effect. Summed up:
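Human lymphoblastoid cells (2500/well) in complete medium were preincubated 5 hr at 37 C, then exposed to compounds for 24 hr at 37 C. Intracellular ATP was read by CellTiter-Glo luminescence; AC50 from Hill-equation fits of concentration-response data.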

Experiment [14] in a line: Cell Viability - LYMP2-026 (AID 989). Also: nearly all actives have a fitted effect of over 50% in size. Also: potency is read from the fitted curve at half-maximal effect. Summed up: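 Human lymphoblastoid cells (2500/well) in complete medium were preincubated 5 hr at 37 C, then exposed to compounds for 24 hr at 37 C. Cellular ATP was read by CellTiter-Glo luminescence; AC50 from Hill-equation fits of concentration-response data.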
Experiment [15] can be described thus: Cell Viability - LYMP1-002 - Assay at 24 hr (AID 993). Also: potency is read from the fitted curve at half-maximal effect. Summed up:
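Human lymphoblastoid LYMP1-002 cells, 2500/well in complete medium, were treated with compounds for 24 h at 37 C; intracellular ATP was read by CellTiter-Glo luminescence. AC50 values came from Hill-equation fits of qHTS concentration-response data.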

The nature of experiment [16]: Cell Viability - LYMP1-002 - Assay at 40 hr (AID 994). Also: nearly all actives have a fitted effect of over 60% in size. Also: potency is read from the fitted curve at half-maximal effect. Summed up: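 Human lymphoblastoid cells, 2500/well in complete medium, were preincubated 5 hr at 37 C, then exposed to compounds for 40 hr at 37 C. Intracellular ATP was read by CellTiter-Glo luminescence after 30 min at room temperature; AC50 from Hill-equation fits.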
The target of experiment [17] is Alpha-galactosidase A (Homo sapiens) (UniProt P06280). The experiment can be described thus: Counterscreen for Glucocerebrosidase Inhibitors: qHTS Assay for Human alpha-Galactosidase at pH 4.5 (AID 992). Also: 0% is about no effect. Summed up: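 Concentration-response curves (0.7 nM to 77 uM final) were modeled with the Hill equation to give AC50. Reactions: 2 nM enzyme, 80 uM fluorogenic alpha-galactoside, pH 4.5 citric acid buffer, 20 min, room temperature.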
Sequence of Alpha-galactosidase A (Homo sapiens) (P06280 whole entry, looked up): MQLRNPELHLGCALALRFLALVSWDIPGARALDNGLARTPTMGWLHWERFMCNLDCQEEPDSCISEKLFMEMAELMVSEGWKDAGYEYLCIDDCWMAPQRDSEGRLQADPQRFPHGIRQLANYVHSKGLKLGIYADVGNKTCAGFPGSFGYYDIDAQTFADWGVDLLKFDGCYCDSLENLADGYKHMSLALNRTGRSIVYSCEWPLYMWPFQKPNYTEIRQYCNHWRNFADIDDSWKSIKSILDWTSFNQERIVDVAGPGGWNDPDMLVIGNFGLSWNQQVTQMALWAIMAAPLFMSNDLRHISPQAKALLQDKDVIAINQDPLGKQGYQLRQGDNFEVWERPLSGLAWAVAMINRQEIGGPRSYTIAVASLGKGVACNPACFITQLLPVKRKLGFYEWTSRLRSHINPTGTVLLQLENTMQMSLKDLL
(A counterscreen serves to expose hits that act by an unwanted route or on another target.)

The target in experiment [18] is alpha-glucosidase (Oryza sativa, rice) (UniProt Q653V4). As to the kind of experiment: Counterscreen for Glucocerebrosidase Inhibitors: qHTS Assay for Rice alpha-Glucosidase at pH 5.0 (AID 997).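 Also: 0% = full activity with enzyme and -100% = basal without enzyme.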 Summed up:
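Rice alpha-glucosidase (4 nM final) with 400 uM 4-methylumbelliferyl-alpha-D-glucopyranoside in citrate buffer pH 5.0, 20 min at room temperature, stopped at pH 10; fluorescence 365/440 nm, compounds 0.7 nM–77 uM, AC50 from Hill fits.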

Experiment [19] in a line: qHTS Assay for Lipid Storage Modulators (AID 1519; calls by dose curve; as to activity change, negative = inhibition: % is scaled to controls: 0 for no effect and ±100 for the full control effect). Conditions: Drosophila S3 cells, BODIPY lipid droplet/cell ratio, laser cytometry, cells loaded with oleic acid; for activity change, negative = inhibition: at 57.5 µM (top of the series). The procedure, abridged:
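Cells seeded at 5,000 per well were treated with compounds over a concentration series and loaded with oleic acid (400 uM, as added). Lipid droplet fluorescence (488 nm excitation, 500-530 nm channel) was read by laser-scanning cytometry and normalized to 20 uM Triacsin C.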

Setting [20] is: measured here: cell count channel max response.
Where [21] appears, read: measured here: lipid channel max response.

“And” between values parts separate entries of the source, which are not always exact repeats. Equal entries are not always repeated. Inconclusive results are not listed. The source made the active and inactive calls. Unless noted, calls follow the shape of the dose curve; as a rule, active = well fitted curve in the direction sought with a large enough effect; inconclusive = small, poorly fitted or top-dose-only effect, or another doubt; inactive = no such curve, though single readings can be large; an effect the other way counts as inactive or inconclusive.

`Nc1ccc(O)c([N+](=O)[O-])c1`: the Potency entry in experiment [1], in [2], in experiment [3], in experiment [4], in experiment [5] and in experiment [6] was “inactive” in each case. Moreover, the Potency entry in experiment [7], in experiment [8], in experiment [9], in experiment [10], in [11] and in experiment [12] was “inactive” each time. The Potency result in experiment [13], in experiment [14], in experiment [15] and in [16] was “inactive” in each case.

With `CC(C)NC[C@H](O)COc1cccc2[nH]ccc12`, the compound was called inactive in experiment [17] and in experiment [18]. Besides, in experiment [19], the activity change, negative = inhibition is 1.59% (inactive). The max response in [19] (setting [20]) and in experiment [19] (setting [21]) was -1.16% throughout.

For the compound `O=c1[nH]c2ccccc2n1CCCN1CCN(C(c2ccccc2)c2ccccc2)CC1`, the outcome in [17] and in [18] was inactive. In addition, the activity change, negative = inhibition in experiment [19] is 0.533% (inactive). Further, the max response came out at 44.5% in experiment [19] (setting [20]) and 44% in experiment [19] (setting [21]).

For the compound `CCCCCCCC/C=C\CCCCCCCC(=O)NCCO`, the result in [17] and in experiment [18] was inactive. The activity change, negative = inhibition in experiment [19] is 1.41% (inactive). In addition, the values for the max response in [19] (setting [20]) and in experiment [19] (setting [21]) were 18.9% and 20.6%, respectively.

With `COc1cc2c(CCNC(C)=O)c[nH]c2cc1Cl`, the outcome in experiment [17] and in [18] was inactive. In addition, the activity change, negative = inhibition in experiment [19] was -11.4% (inactive). The max response in experiment [19] (setting [20]) is -19%; in [19] (setting [21]), -30.9%.

Consider `NCCCCCCCCCCN`, for which the compound was called inactive in [17] and in experiment [18]. Also, the activity change, negative = inhibition in experiment [19] is -1.41% (inactive). The max response came out at 42.1% in [19] (setting [20]) and 42.6% in experiment [19] (setting [21]).

Take `N[C@@H](CC(=O)O)C(=O)O`: the compound was called inactive in experiment [17] and in [18]. Besides, the activity change, negative = inhibition in [19] is 4.62% (inactive) and -0.577% (inactive). Besides, the max response in experiment [19] (setting [20]) was -7.93% and 52.8%; in experiment [19] (setting [21]), -3.65% and 51.4%.

As for `O=c1[nH]c2cc(Cl)c(Cl)cc2[nH]c1=O`, the compound was classed as inactive in [17] and in [18]. For the same compound, the activity change, negative = inhibition in experiment [19] is -0.911% (inactive). The max response in experiment [19] (setting [20]) is -49.2%; in experiment [19] (setting [21]), -51.3%.

For the compound `O=C(O)[C@@H]1C[C@@H](C(=O)O)N1`, the compound was called inactive in experiment [17] and in [18]. In experiment [19], the activity change, negative = inhibition was -10.7% (inactive) and 0.262% (inactive). Further, the max response was -15.8% and -6.72% in experiment [19] (setting [20]); -25% and -8.29% in experiment [19] (setting [21]).

Turning to `O=C1NC(O)=NC1(c1ccccc1)c1ccccc1`, the call in experiment [17] and in [18] was inactive. In addition, the activity change, negative = inhibition in experiment [19] is 1.6% (inactive). The max response in [19] (setting [20]) was -13.9%; in experiment [19] (setting [21]), -13.3%.

As to `N[C@H](CCCP(=O)(O)O)C(=O)O`, the result in experiment [17] and in [18] was inactive. Further, the activity change, negative = inhibition in experiment [19] was 2.93% (inactive) and -1.99% (inactive). The max response in [19] (setting [20]) is -9.86% and -13.3%; in experiment [19] (setting [21]), -5.72% and -16.1%.

With `NCCNC(=O)c1ncsc1-c1cccc(F)c1`, the compound was called inactive in experiment [17] and in experiment [18].

In the case of `NC(=O)C(=O)O`, the outcome in [17] and in experiment [18] was inactive.

In the case of `N=C1N=C(N)c2cc3ccccc3cc21`, the Potency in experiment [3] was 50.1 µM (active); in experiment [4] it was 39.8 µM (active); in [5], 39.8 µM (active); in [6], 39.8 µM (active); in experiment [7], 39.8 µM (active); in experiment [8], 39.8 µM (active). In addition, the Potency in experiment [9], in experiment [10], in [11], in experiment [12], in [13] and in [14] was 39.8 µM (active) each time. Besides, the Potency in experiment [15] and in [16] was 39.8 µM (active) in each case.

With `CN1CCc2ccccc2Cc2[nH]c3ccccc3c2CC1`, the outcome in [17] and in experiment [18] was inactive.

For `O=Nc1ccc2oc(=O)ccc2c1`, the compound was classed as inactive in [17] and in experiment [18].

The values above are taken from PubChem BioAssay (NCATS).
